The values that follow come from PubChem BioAssay (Tox21).

Several values for one entry are separate records, joined by “and”; a condition that tells them apart may be missing. Equal values may be shown once. Records with an inconclusive call do not appear. More than one record can exist for a structure, and the calls need not agree. Activity calls are given as the source filed them. Unless noted, calls follow the shape of the dose curve; as a rule, active = well fitted curve in the direction sought with a large enough effect in the repeat runs; inconclusive = weak or mixed curves; inactive = no such curve, though single readings can be large; an effect the other way counts as inactive or inconclusive.

A short description of test [1]: qHTS assay to identify small molecule agonists of the retinoic acid receptor (RAR) signaling pathway (AID 1159553). Also: potency is read from the fitted curve at half-maximal effect. Particulars: C3RL4 RARE luciferase reporter, agonist, 6 h; series mostly up to 73.3 µM. A digest of the protocol:
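Cell line C3RL4, RARE luciferase reporter. Treatment: compounds in DMSO, 6 hr, 37 C, 5% CO2, after overnight plating. Detection: luminescence, 30 min RT after reagent.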
For orientation: In qHTS, concentration-response curves come from the screen itself.

The nature of test [2]: qHTS assay to identify small molecule antagonists of the estrogen related receptor (ERR) signaling pathway from Tox21 library - cell viability counter screen (AID 1224834). Also: nearly all actives have a fitted effect of over 30% in size. Also: potency is read from the fitted curve at half-maximal effect. Conditions: ERR reporter cells viability, CellTiter-Fluor, 17.5 h; series mostly up to 92.4 µM. An outline of the steps:
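Viability readout (CellTiter-Fluor fluorescence, 30 min at 37 C) multiplexed with the ERR assay; cells treated 17.5 h at 37 C with compounds delivered in DMSO.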

The target of test [3] is Luciferin 4-monooxygenase (Photinus pyralis) (UniProt P08659). The test can be described thus: qHTS assay to identify small molecule inhibitors of firefly luciferase (AID 1224835). Also: nearly all actives have a fitted effect of over 25% in size. Also: potency is read from the fitted curve at half-maximal effect. Conditions: purified P. pyralis luciferase, luminescence inhibition; series mostly up to 115 µM. A digest of the protocol:
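Quantitative HTS format; KM concentrations of both substrates. Purified P. pyralis FLuc activity quantified from luminescence images.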

Test [4] in a line: qHTS assay to identify small molecule agonists of the constitutive androstane receptor (CAR) signaling pathway - cell viability counter screen (AID 1224836). Also: nearly all actives have a fitted effect of over 45% in size. Conditions: HepG2-CYP2B6-hCAR viability, CellTiter-Fluor, 23 h, PK11195 added to every well; series mostly up to 92.4 µM. A digest of the protocol: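 Double-stable HepG2 hepatoma cells (hCAR plus CYP2B6-2.2kb) are treated for 23 h at 37 C with test compounds in 15-point concentration series. PK11195 at 0.75 uM final is co-added. Cell viability is quantified by CellTiter-Fluor.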

A short description of test [5]: qHTS assay to identify small molecule antagonists of the estrogen related receptor (ERR) signaling pathway - cell viability counter screen (AID 1224818).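 Also: viability measured after 17.5 h of compound exposure.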 Conditions: ERR reporter cell line viability counter screen; series mostly up to 46.1 µM. An outline of the steps:
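Here, ERR cells are plated at 2,000 cells per well, allowed 6 h to attach, and treated with compounds in DMSO for 17.5 h at 37 C. CellTiter-Fluor is then added and fluorescence read after 30 min.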

A short description of test [6]: qHTS assay to identify small molecule antagonists of the estrogen related receptor signaling pathway with the pleiotropic PPARgamma coactivator (PGC) cell viability counter screen (AID 1224822; also: potency is read from the fitted curve at half-maximal effect;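 also: viability read after 17.5 h compound exposure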). Conditions: ERR/PGC reporter cell line viability counter screen; series mostly up to 46.1 µM. The source says:
(§1) National Center for Advancing Translational Sciences [NCATS]
(§2) NIH Chemical Genomics Center [NCGC]
(§3) U.S. Environmental Protection Agency [EPA]
(§4) National Institutes of Environmental Health Sciences [NIEHS]
(§5) National Toxicology Program [NTP]
(§6) U.S. Food and Drug Administration [FDA]
Estrogen related receptors (ERRs), the first orphan nuclear receptors discovered, play an important role in the control of cellular energy metabolism. ERRs are required for high-energy production in response to the environmental challenges. The pleiotropic PPARgamma coactivator (PGC) is a major partner of ERR and a key regulator in energy homeostasis. Together they have been implicated in the etiology of metabolic disorders such as Type 2 diabetes and metabolic syndrome. ERR-alpha was also identified as an adverse marker for breast cancer progression; ERR-alpha-positive tumors have a poor prognosis. To screen and to identify environmental compounds that perturb the ERR and PGC/ERR signaling pathways could provide valuable information for potential therapeutic or preventive measures in the treatment of metabolic disease. To differentiate true PGC/ERR antagonists or agonist from cytotoxic substances, the assay is multiplexed with cell viability assay.
(§7) Tox21 Assay Protocol Summary:
The PGC/ERR cells were dispensed at 2,000 cells/5 ul/well in 1536-well white plates using a Multidrop dispenser. After the assay plates were incubated at a 37 C/5% CO2 incubator for 6 hours, 23 nL of compounds dissolved in DMSO, positive and negative controls or DMSO only was transferred to the assay plate by a pin tool. The plates were incubated at 37 C for 17.5 hours. 1 ul/well of CellTiter-Fluor reagent was added into the assay plates using a Flying Reagent Dispenser. After 30 min incubation at 37 C/5% CO2, the fluorescence intensity in the plates was measured using a ViewLux plate reader.

Test [7] can be described thus: qHTS assay to identify small molecule antagonists of the estrogen related receptor (ERR) signaling pathway (AID 1224819;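 also: luminescence from an ERR-driven luciferase reporter measured with One-Glo reagent; nearly all actives have a fitted effect of over 50% in size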). Conditions: ERR reporter cell line, luciferase inhibition; series mostly up to 46.1 µM.
Text: as §1, §2, §3, §4, §5, §6
Estrogen related receptors (ERRs), the first orphan nuclear receptors discovered, play an important role in the control of cellular energy metabolism. ERRs are required for high-energy production in response to the environmental challenges. ERR-alpha was also identified as an adverse marker for breast cancer progression; ERR-alpha-positive tumors have a poor prognosis. To screen and to identify environmental compounds that perturb the ERR signaling pathways could provide valuable information for potential therapeutic or preventive measures in the treatment of metabolic disease. For identifying ERR antagonists, ERR cell line (provided by NTP) has been used to screen LOPAC library.
as §7
The ERR cells were dispensed at 2,000 cells/5 ul/well in 1536-well white plates using a Multidrop dispenser. […] After 30 min incubation at room temperature, the luminescence intensity in the plates was measured using a ViewLux plate reader.

A short description of test [8]: qHTS assay to identify small molecule agonists of the estrogen related receptor (ERR) signaling pathway (AID 1224820). Particulars: ERR reporter cell line, luciferase agonist mode; series mostly up to 46.1 µM. A digest of the protocol:
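ERR reporter cell line (from NTP), 2,000 cells/well, incubated 6 h before compound addition, then 18 h at 37 C. Luminescence measured 30 min after One-Glo reagent at room temperature.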

The subject of test [9] is estrogen-related receptor alpha (ERRalpha) with PGC-1alpha coactivator, human. Put plainly: qHTS assay to identify small molecule antagonists of the estrogen related receptor signaling pathway with the pleiotropic PPARgamma coactivator (PGC) (AID 1224821; calls by dose curve;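 also: lower luminescence signal means antagonism of PGC/ERR signalling; nearly all actives have a fitted effect of over 50% in size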). Particulars: ERR/PGC reporter cell line, luciferase, antagonist mode; series mostly up to 46.1 µM. A digest of the protocol:
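PGC/ERR reporter cell line, plated 6 h before compound addition, then exposed 18 h at 37 °C. Luciferase activity read by luminescence 30 min after One-Glo addition; decrease indicates antagonism.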

Test [10] is described as follows: qHTS assay to identify small molecule agonists of the estrogen related receptor signaling pathway with the pleiotropic PPARgamma coactivator (PGC) (AID 1224823). Conditions: ERR/PGC reporter cell line, luciferase agonist mode; series mostly up to 46.1 µM. A digest of the protocol: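 PGC/ERR reporter cells seeded 6 h, then exposed to compounds (23 nL in DMSO) for 18 h at 37 C. One-Glo luciferase luminescence read after 30 min at room temperature.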

Chain of Luciferin 4-monooxygenase (Photinus pyralis) (P08659 whole entry, looked up): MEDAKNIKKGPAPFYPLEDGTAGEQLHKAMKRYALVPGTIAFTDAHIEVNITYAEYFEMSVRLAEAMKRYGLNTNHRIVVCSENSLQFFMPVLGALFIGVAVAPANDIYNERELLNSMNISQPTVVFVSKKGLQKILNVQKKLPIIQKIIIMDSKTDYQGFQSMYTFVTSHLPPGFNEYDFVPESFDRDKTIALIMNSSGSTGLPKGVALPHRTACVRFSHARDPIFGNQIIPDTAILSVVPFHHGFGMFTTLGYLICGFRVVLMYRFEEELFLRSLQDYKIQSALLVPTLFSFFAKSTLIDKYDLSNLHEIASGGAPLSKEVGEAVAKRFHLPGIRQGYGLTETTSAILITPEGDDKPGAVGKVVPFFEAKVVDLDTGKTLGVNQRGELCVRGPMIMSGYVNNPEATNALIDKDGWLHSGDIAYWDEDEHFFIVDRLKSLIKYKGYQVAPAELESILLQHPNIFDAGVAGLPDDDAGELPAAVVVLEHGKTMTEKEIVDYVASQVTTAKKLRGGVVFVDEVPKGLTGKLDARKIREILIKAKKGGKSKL

Consider `CCn1cc[n+](C)c1C`, for which the Potency result in test [1], in [2], in test [3] and in test [4] was “inactive” each time.
For `CC[N+](CC)(CC)CC`, the Potency result in test [1], in test [6] and in [4] was “inactive” throughout. Moreover, the outcome in test [5] was inactive.
Turning to `Nc1ccc(-c2ccc(N)cc2)cc1`, the Potency result in test [1] and in test [4] was “inactive” throughout. In addition, in test [3], the Potency was 78.7 µM (active) and 28.1 µM (active).
Consider `O=P1(N(CCCl)CCCl)NCCCO1` (stereo not drawn), for which the outcome in test [5], in test [7], in test [8], in test [9] and in [10] was inactive. Moreover, the Potency entry in [6], in test [3] and in test [4] was “inactive” each time.
As for `COCC(=O)N(c1c(C)cccc1C)C(C)C(=O)OC` (stereo not drawn), the Potency result in test [1], in test [3] and in test [4] was “inactive” throughout.
With `Nc1ccc(Cl)cc1`, the call in test [5] was inactive. Also, the Potency entry in [6], in test [3] and in [4] was “inactive” in each case.
Regarding `CCCCCCCCCCCCCCCCn1cc[n+](C)c1`, in test [1], the Potency result is “inactive”. For the same molecule, the Potency in test [3] is 81.4 µM (active) and inactive.
For `CCCC[n+]1ccccc1`, the Potency result in test [1], in test [3] and in [4] was “inactive” throughout.
Take `CC[n+]1ccccc1`: the Potency result in test [1], in [3] and in test [4] was “inactive” in each case. Besides, the Potency result in test [2] is “inactive and 30.4 µM (active)”.
On to `O=C(O)COc1ccc(Cl)cc1Cl`, for which the Potency result in test [2], in [3] and in [4] was “inactive” each time.
With `C[C@]12CCC(=O)C=C1CC[C@@H]1[C@@H]2CC[C@]2(C)C(=O)CC[C@@H]12`, the Potency result in [1], in [3] and in test [4] was “inactive” throughout.
Take `CCOP(=S)(OCC)Oc1ccc2c(C)c(Cl)c(=O)oc2c1`: the Potency entry in test [1] was “inactive and 11.9 µM (active)”; in test [3] it was “inactive and 15.5 µM (active)”. Besides, in [4], the Potency entry is “inactive”.
Regarding `CC[N+]1(C)CCCC1`, the Potency entry in test [2], in test [3] and in test [4] was “inactive” throughout.
`O=C(O)C(Cl)(Cl)Cl`: the Potency result in test [1], in [3] and in test [4] was “inactive” each time.
As for `CCCC[n+]1ccc(C)cc1`, the Potency result in test [1] and in test [4] was “inactive” in each case. The Potency result in [2] was “inactive and 68.2 µM (active)”; in [3], 20.3 µM (active) and inactive.
Consider `O=[N+]([O-])c1ccccc1O`, for which the Potency entry in test [1], in test [3] and in [4] was “inactive” throughout.
As to `CCCCCCCCn1cc[n+](C)c1`, the Potency entry in [1] and in test [3] was “inactive” each time.
As for `COc1ccccc1N`, the Potency entry in [1], in [2], in test [3] and in [4] was “inactive” throughout.
As for `CCNc1nc(Cl)nc(NCC)n1`, the Potency result in test [1], in [3] and in test [4] was “inactive” each time.
With `Oc1cccc2cccnc12`, the Potency in test [6] was 727 nM (active).
With `CCC(=O)C(CC(C)N(C)C)(c1ccccc1)c1ccccc1` (stereo not drawn), the Potency entry in test [1], in test [2] and in [4] was “inactive” throughout.
For `COP(=O)(OC)C(O)C(Cl)(Cl)Cl` (stereo not drawn), the Potency entry in test [1], in [3] and in test [4] was “inactive” each time.
Turning to `Cc1cc(Cl)ccc1N`, the Potency entry in test [1], in test [2], in test [3] and in [4] was “inactive” throughout.
`Cc1cc(-c2ccc(N)c(C)c2)ccc1N`: the Potency in test [1] was 15.1 µM (active); in [3], 36 µM (active) and 56.2 µM (active) and 63.3 µM (active). Moreover, in test [4], the Potency result is “inactive”.
On to `O=[N+]([O-])O`, for which the Potency entry in test [1] and in [4] was “inactive” throughout.
Turning to `C1CCC(NC2CCCCC2)CC1`, the Potency result in test [1], in [2], in test [3] and in test [4] was “inactive” in each case.
For the molecule `CCCCCCCCCCCC(=O)O`, the Potency entry in test [1] and in test [4] was “inactive” each time. For the same molecule, the Potency in test [3] is 40 µM (active) and 57.6 µM (active) and 71 µM (active).
As for `CCCCCCCCCCn1cc[n+](C)c1`, in [2], the Potency entry is “inactive and 8.62 µM (active)”. Further, the Potency result in [3] was “inactive”.
Regarding `OCCOc1ccccc1`, the Potency entry in test [1], in [2], in test [3] and in test [4] was “inactive” throughout.
Take `O=C(O)c1ccccc1O`: the Potency result in test [1], in test [2] and in test [4] was “inactive” each time.
With `CCCCCC[n+]1ccccc1`, the Potency entry in [2], in [3] and in [4] was “inactive” in each case.
For the molecule `O=C(O)CCl`, the Potency result in test [1], in test [3] and in test [4] was “inactive” throughout.
With `C=CCOC(Cn1ccnc1)c1ccc(Cl)cc1Cl` (stereo not drawn), in test [3], the Potency result was “inactive”.
Still for that read-out and setting: to `CCCCCCCCCCCCn1cc[n+](C)c1` belongs “inactive”.
As for `CCCC[n+]1ccccc1C`, the Potency result in test [2], in test [3] and in test [4] was “inactive” in each case.
For the molecule `CCCC[n+]1cccc(C)c1`, the Potency result in test [3] and in test [4] was “inactive” each time.
Take `CNC`: the Potency entry in test [3] and in [4] was “inactive” throughout.
For `O=c1[nH]c(=O)n(Cl)c(=O)n1Cl`, the Potency entry in [3] and in test [4] was “inactive” throughout.
Take `CCC[N+]1(C)CCCC1`: the Potency result in test [3] and in test [4] was “inactive” throughout.
`CCC[N+]1(C)CCCCC1`: the Potency entry in [3] and in [4] was “inactive” in each case.
With `CCCC[N+]1(C)CCCC1`, the Potency result in [2], in test [3] and in test [4] was “inactive” in each case.
Regarding `O=c1nc(O)n(Cl)c(=O)n1Cl`, the Potency entry in test [3] and in test [4] was “inactive” throughout.
Consider `CCCCCCn1cc[n+](C)c1`, for which the Potency entry in [3] and in test [4] was “inactive” each time.
On to `C[N+](C)(C)Cc1ccccc1`, for which the Potency result in [3] and in test [4] was “inactive” each time.
Turning to `CCCC[N+]1(C)CCCCC1`, the Potency result in test [3] and in [4] was “inactive” each time.
On to `COc1ccc(N)cc1`, for which the Potency result in test [3] and in test [4] was “inactive” each time.
Turning to `Oc1ccccc1-c1ccccc1`, the Potency result in test [2], in test [3] and in test [4] was “inactive” in each case.
`O=C(O)c1nc(Cl)ccc1Cl`: the Potency entry in test [3] and in [4] was “inactive” throughout.
Regarding `CCCCn1cc[n+](C)c1`, the Potency result in test [2] and in test [4] was “inactive” each time.
Regarding `CCCCn1cc[n+](C)c1C`, the Potency entry in test [3] and in [4] was “inactive” throughout.
In the case of `CC(Cl)(Cl)C(=O)O`, the Potency entry in test [3] and in test [4] was “inactive” throughout.
